From PubChem BioAssay (NCATS)
Active and inactive are the calls of the source.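 Rule for the calls: active = calcium activation more than 3 SD above the typical response in the agonist read; inactive = the rest.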

Each compound was assayed against Thyrotropin-releasing hormone receptor (Homo sapiens) (UniProt P34981) (assay: qHTS for Small Molecule Agonists and Allosteric Enhancers of Human TRH Receptor: Validation Screen for Agonists (AID 493127;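 note: intracellular calcium rise by fluo-8 fluorescence before TRH EC20 addition; 0% is about no effect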)). Conditions: TRH receptor agonist cell assay; at 2 µM; active compounds read high.
Method in brief: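 Cells 2000/well, 10% FCS, 18 h 33.5C/5% CO2 → fluo-8 Ca dye, RT 30 min–1.5 h → FDSS baseline 10 × 1 s → compound added → 230 cycles (1 s/cycle) agonist mode. TRH controls.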

Chain of Thyrotropin-releasing hormone receptor (Homo sapiens) (P34981 whole entry, looked up): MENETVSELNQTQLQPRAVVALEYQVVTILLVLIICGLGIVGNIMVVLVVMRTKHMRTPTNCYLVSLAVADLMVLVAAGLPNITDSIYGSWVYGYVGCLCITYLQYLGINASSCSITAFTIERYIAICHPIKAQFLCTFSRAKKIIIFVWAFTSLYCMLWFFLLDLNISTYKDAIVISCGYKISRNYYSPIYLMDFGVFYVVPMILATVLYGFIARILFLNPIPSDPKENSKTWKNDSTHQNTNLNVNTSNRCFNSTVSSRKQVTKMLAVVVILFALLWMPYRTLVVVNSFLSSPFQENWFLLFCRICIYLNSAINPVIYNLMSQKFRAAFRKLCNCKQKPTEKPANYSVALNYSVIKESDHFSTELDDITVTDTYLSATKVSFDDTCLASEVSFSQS

How did the activation turn out when `Cc1ccc(S(=O)(=O)N[C@@H](Cc2ccccc2)C(=O)CCl)cc1` was run?
Its activation is 2.5% (inactive).

How did the activation turn out when `CCN1CCCC1CNC(=O)c1cc(S(N)(=O)=O)ccc1OC` (configuration not stated) was run?
The activation was 0.25% (inactive).

For `O=C(O)C1CCCN(CCC=C(c2ccccc2)c2ccccc2)C1` (configuration not stated), which activation is on record?
Its activation is 0.875% (inactive).

Which activation does the source give for `CCN(CC)CC#CCOC(=O)C(O)(c1ccccc1)C1CCCCC1` (configuration not stated) here?
The activation was -7.56% (inactive).

`OCc1ccc(-c2nn(Cc3ccccc3)c3ccccc23)o1` was tested. Which activation did it give?
The activation was 0.188% (inactive).

With `CCCCS(=N)(=O)CCC(N)C(=O)O` (configuration not stated) as the compound, how does the activation read?
Its activation is -2.38% (inactive).

For `CC1=C(C(=O)O)N2C(=O)[C@@H](NC(=O)C(N)c3ccccc3)[C@H]2SC1` (some centres not stated), which activation is on record?
The activation was 0% (inactive).

For `NC(=O)c1cccc(N)c1`, which activation is on record?
The activation was 1.12% (inactive).

How did the activation turn out when `Nc1nc(N)c2nc(CNc3ccc(C(=O)NC(CCC(=O)O)C(=O)O)cc3)cnc2n1` (configuration not stated) was run?
Its activation is 1% (inactive).

With `CC(C)(C)NC(=O)[C@H]1CC[C@H]2[C@@H]3CC[C@H]4NC(=O)C=C[C@]4(C)[C@H]3CC[C@]12C` as the compound, how does the activation read?
Its activation is 0.688% (inactive).

`CC(C)NCC(O)c1ccc(NS(C)(=O)=O)cc1` (configuration not stated) was tested. Which activation did it give?
Its activation is 0.875% (inactive).

How did the activation turn out when `COc1cc2ncnc(Nc3cccc(Cl)c3)c2cc1OC` was run?
Its activation is -6.5% (inactive).
